Source: PubChem (National Center for Advancing Translational Sciences (NCATS))
KB-V1 MDR tox – kills drug-selected multidrug resistant KB-V1 cells | KB-V1 MDR cells viability, CellTiter-Glo, 72 h | Potency, µM (titrated, usually from 46.1 µM), most hits filed as cytotoxic | hit rate 3.4% among 400,000 | AID 1347076; also: nearly all actives have a fitted effect of over 60% in size
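KB-V1 cells (P-gp-expressing MDR subline of KB-3-1) in phenol-red-free DMEM with 10% FBS were exposed to library compounds over a concentration series for 72 h at 37 degrees C. Viability read by CellTiter-Glo luminescence; concentration-effect curves fitted after normalization.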
KB-3-1 tox – kills parental KB-3-1 adenocarcinoma cells | KB-3-1 viability, CellTiter-Glo ATP luminescence, 72 h | Potency, µM (titrated, usually from 46.1 µM), most hits filed as cytotoxic | hit rate 1.4% among 400,000 | AID 1347075; also: nearly all actives have a fitted effect of over 60% in size
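Viability of parental KB-3-1 cells, measured by CellTiter-Glo luminescence, followed a 72 h incubation at 37 °C with pinned compounds in phenol-red-free DMEM containing 10% FBS.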
DT40 TDP1 CPT – growth inhibition of DT40 Tdp1-/-;hTDP1 cells with camptothecin (screen for TDP1 inhibitors). chicken DT40 Tdp1-/-;hTDP1 cells + 20 nM CPT, ATP luminescence, 48 h. Potency, µM (titrated, usually from 46.2 µM), without a hit: at the highest dose activity change, negative = growth inhibition, actives largely listed as inhibitors. hit rate 12% among 420,000. AID 686979; also: nearly all actives have a fitted effect of over 55% in size
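Chicken DT40 Tdp1-/- cells stably complemented with human TDP1 were seeded at 400 cells/well in medium containing 20 nM camptothecin, exposed to pin-transferred compounds, and grown at 37 °C for at least 48 hr. Viability was read as ATP luminescence.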
HT1080 IDH1KD tx – toxicity to HT-1080 IDH1 knockdown cells (counter line) | HT-1080 IDH1 knockdown viability, ATP luminescence, 48 h | Potency, µM (series often up to 46.1 µM), inactives show top-dose activity, negative = toxicity, hits mostly cytotoxic | hit rate 2% among 360,000;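 also: 0% = DMSO wells and -100% = cell-free medium wells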
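Viability of IDH1-knockdown HT-1080 fibrosarcoma cells was assessed by CellTiter-Glo after 48 h at 37 °C with titrated compound; concentration-effect curves were classified by fit quality and response size.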
HT1080NT lethal – kills 2HG-producing HT-1080-NT fibrosarcoma cells; hit rate 1.6% among 360,000; Potency, µM (top dose mostly 46.1 µM), for inactives: at the top dose activity, negative = less viability, actives largely listed as cytotoxic; HT-1080-NT fibrosarcoma viability, CellTiter-Glo ATP luminescence, 48 h;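 also: NT is the 2HG producing partner of a matched IDH1 knockdown line; 0% = DMSO-treated cells and -100% = media-only wells without cells; nearly all actives have a fitted effect of over 55% in size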
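HT-1080-NT; 750 cells/well; 5% FBS RPMI; 48 h compound, 37 degrees C; CellTiter-Glo luminescence; curve fitting and curve-class assignment.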
DT40 TDP1 no CPT – qHTS for Inhibitors of human tyrosyl-DNA phosphodiesterase 1 (TDP1): qHTS in cells in absence of CPT; hit rate 15% among 420,000; DT40 Tdp1-/- hTDP1 cells, no CPT, ATP luminescence, 48 h; AID 686978, 2013; Potency, µM (highest dose often 46.2 µM), for the others: at the top dose activity change, negative = growth inhibition, usual class: inhibitors; also: nearly all actives have a fitted effect of over 55% in size
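Luminescent ATP content (CellTiter-Glo) served as the growth readout. Knockout chicken DT40 cells expressing human TDP1 were exposed to compounds without camptothecin for a minimum 48 hr at 37 °C.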
Active calls of the source: *; i = inactive; ? = inconclusive; nt = not tested or not shown; [ ] = dose if it differs, or a comment. The list is not random: actives were taken first. Their share in the collection is about 19%. Calls follow the shape of the dose curve; as a rule, active = well fitted curve in the direction sought with a large enough effect; inconclusive = small, poorly fitted or top-dose-only effect, or another doubt; inactive = no such curve, though single readings can be large; an effect the other way counts as inactive or inconclusive. Unless noted, % is scaled to controls: 0 for no effect and ±100 for the full control effect; potency is read from the fitted curve at half-maximal effect.

SMILES	KB-V1 MDR tox	KB-3-1 tox	DT40 TDP1 CPT	HT1080 IDH1KD tx	HT1080NT lethal	DT40 TDP1 no CPT
Cc1cccc(N2CCN(C(=O)c3ccc(Cl)c(S(=O)(=O)N4CCc5ccccc5C4)c3)CC2)c1C	?	i	?	5.8%	1.0%	14.6µM*
CCOC(=O)N1CCN(C(=O)c2cc(-c3ccc(F)cc3)[nH]c2C)CC1	i	i	?	12.8%	11.1%	20.6µM*
CC1CCN(c2cc(C#N)c(C#N)cc2[N+](=O)[O-])CC1	i	i	-18.4%	0.5%	12.4%	-9.9%
Cc1ccc(C(CC(=O)Nc2cc(C)cc(C)c2)N2Cc3ccccc3C2=O)cc1 (centres undefined)	?	i	14.6µM*	nt	nt	23.1µM*
COc1ccc(CN(C)C(=O)c2ccc(NS(=O)(=O)c3ccccc3)cc2)c(OC)c1	i	i	?	-1.1%	-24.5%	?
CCCNC(=O)c1ccccc1NC(=O)c1ccccc1N(C)S(=O)(=O)c1ccccc1	9.2µM*	?	?	-11.4%	-2.2%	?
CCOc1ccc(N(Cc2cc3cc(OC)ccc3[nH]c2=O)C(=O)C2CCCO2)cc1 (centres undefined)	i	i	?	5.1%	2.3%	18.4µM*
COc1ccc(-c2cc(NC(C)=O)c3ncc(-c4ccccc4)n3c2)cc1OC	i	i	?	-17.6%	?	?
Nc1nc2c(ncn2[C@@H]2O[C@H](CO)[C@@H](O)[C@H]2O)c(=O)[nH]1	nt	nt	18.2%	nt	nt	3.7%
CCOc1ccc(NC(=O)CCS(=O)(=O)c2ccc(Br)cc2)cc1	i	i	?	3.7%	4.1%	23.1µM*
Cc1[nH][nH]c(=O)c1C=NCc1cccc(C(F)(F)F)c1	i	i	-5.0%	-1.0%	0.4%	-7.9%
COc1ccc(NCc2cc3ccc(OC)cc3n(CC(=O)Nc3ccc(C)c(C)c3)c2=O)cc1	i	i	nt	nt	nt	nt
CNc1nc(-c2ccc3c(c2)CCN3C(=O)c2ccccc2C)cs1	i	?	?	-5.6%	-19.1%	16.4µM*
Cc1cnc(C(=O)OCc2nc3ccccc3o2)cn1	i	i	-10.5%	-0.2%	-6.4%	0.2%
COc1ccc(NC(=S)NNc2ccc(C(=O)O)cc2)cc1	i	i	0.9%	-20.7%	-25.9%	-11.8%
COc1cc(S(=O)(=O)N(CCc2ccccc2)Cc2cccs2)ccc1-n1cnnn1	i	i	-22.3%	0.5%[9.24 µM]	5.4%	-21.0%
O=S(=O)(c1ccc(SCCO)nc1)N1CCOCC1	i	i	5.1%	11.4%	-0.4%	12.7%
Nc1cc(C(F)(F)F)cc2c1SCC(=O)N2	i	i	-7.8%	-0.2%	-4.9%	?
N#C/C(=N\Nc1cccc2ccccc12)c1nnc2n1CCCCC2	i	i	?	-3.6%	-15.4%	32.6µM*
Cn1cncc1C#Cc1ccc(N2C(c3ccsc3)=Cc3ccc(F)cc3C2c2c[nH]c3ccccc23)cc1 (centres undefined)	i	?	?	?	?	?
COc1ccc(NC(=O)CN2C(=O)NC(C)(Cc3ccc(OC)c(OC)c3)C2=O)cc1 (centres undefined)	i	i	0.7%	-8.6%	-13.2%	-2.7%
O=C(NC1CCCC1)c1c(O)nc2sccn2c1=O	i	i	?	-16.4%	-2.7%	-26.2%
CC(=O)N1CCc2cc(S(=O)(=O)N3c4ccccc4CC3C)ccc21 (centres undefined)	?	?	11.6µM*	?	?	13µM*
O=S(=O)(Nc1nc2ccccc2nc1Cl)c1ccc(Cl)cc1	?	?	-0.4%	-10.3%	-17.1%	?
COc1ccc(CCNc2oc(-c3ccccc3OC)nc2C#N)cc1	i	i	?	?	-20.3%	?
